Sampled rows, rich in hits. Any-hit rate of the full collection: about 2.1%.
Ba/F3 V617F tox = lowers viability of Ba/F3 cells expressing EpoR and JAK2V617F; ATP luminescence; inhibition, % at 5.6 µM; hit rate 1.1% among 220,000; AID 1446;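 active = inhibition above the campaign mean plus 3 SD over all tested compounds, cut at about 24% in these data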;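 note: cytokine-independent growth of Ba/F3 cells driven by EpoR plus mutant JAK2; 0% = DMSO-treated cells and 100% = JAK inhibitor I control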
APP 5UTR inh = APP translation inhibition; inhibition, % at 2 µM; AID 1285; SH-SY5Y APP 5'UTR-luciferase reporter, luminescence; hit rate 0.82% among 190,000;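 active = inhibition above a set limit, derived from the sample mean plus 3 SD, cut at about 45% in these data; inconclusive = one replicate passes the limit while the other fails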
BaF3 tox = counter-screen for JAK2V617F inhibitors: parental Ba/F3 viability inhibitors. CellTiter-Glo ATP luminescence. inhibition, % at 5.6 µM. hit rate 1.1% among 220,000. AID 1486;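 active = inhibition above a per-campaign cutoff, the mean inhibition of all tested compounds plus 3 SD, cut at about 27% in these data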;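 note: 0% = DMSO wells and 100% = JAK Inhibitor I control wells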
IEC-6 tox-1 = IEC-6 cytotoxicity, counter-screen for KLF5 inhibitors; inhibition, % at 5 µM; hit rate 0.78% among 290,000; luminescence viability;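 note: 0% = plate median of test compound wells and 100% = cytotoxic reference compound wells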
KLF5 inh = suppresses KLF5 promoter-driven expression; DLD-1 KLF5 promoter-luciferase reporter, luminescence; inhibition, % at 5 µM; hit rate 0.23% among 290,000; AID 1700;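 active = inhibition above a per-plate limit of that plate's mean compound inhibition plus 3 SD, cut at about 60% in these data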;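 note: 0% = DMSO wells and 100% = LY294002 at 200 µM; higher means less KLF5 promoter-driven luciferase light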
aSyn 5UTR inh = 5' untranslated region of α-synuclein, MLPCN primary screen; inhibition, % (tested at 7.5 µM); hit rate 0.82% among 300,000; alpha-synuclein 5'UTR reporter, inhibitor activity; AID 1813; in the data active = inhibition above about 60%; inconclusive = no clear call, values can overlap the other calls;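 note: H4 neuroglioblastoma cells stably carrying SNCA 5'UTR luciferase fusion; 0% = DMSO wells and 100% = positive control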
KLF5 confirm = KLF5 inhibition, confirmation assay | shares compounds with KLF5 inh | DLD-1 KLF5 promoter firefly luciferase reporter, luminescence | inhibition, % at 4 µM | hit rate 79% among 610 | AID 1834;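 active = inhibition above a set limit taken from the earlier primary screen, cut at about 63% in these data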;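 note: 0% = DMSO wells and 100% = LY294002 at 200 µM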
IEC-6 tox-2 = counter-screen for KLF5 inhibitors: cytotoxicity in rat IEC-6 cells; IEC-6 rat intestinal cells, viability luminescence; hit rate 56% among 610; inhibition, % at 4 µM; shares compounds with KLF5 inh; in the data active = inhibition above about 23%;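 note: cells exposed to compounds for 48 hours before viability read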
IEC-6 tox confirm = IEC-6 cytotoxicity, confirmation assay. inhibition, % at 5 µM. hit rate 63% among 1,900. IEC-6 rat intestinal epithelial viability, luminescence. AID 1907. shares compounds with IEC-6 tox-1;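 note: 0% = vehicle and 100% = reference cytotoxic drug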
* = called active by the depositor; ? = inconclusive; nt = not tested or not shown. Cut-off read from the data, not from the text of the source, unless noted: active = inhibition above about 22%; inactive = the rest.

SMILES	Ba/F3 V617F tox	APP 5UTR inh	BaF3 tox	IEC-6 tox-1	KLF5 inh	aSyn 5UTR inh	KLF5 confirm	IEC-6 tox-2	IEC-6 tox confirm
N=c1c(S(=O)(=O)c2ccc(Cl)cc2)cc2c(=O)n3ccccc3nc2n1C1CCCCC1	nt	nt	nt	2	-29	52	nt	nt	nt
COc1ccc(CCC(N)=O)cc1OC	2	1	9	2	70*	10	-5	-10	nt
COC(=O)Nc1nc(-c2ccccc2)c(C(=O)c2ccc(Cl)cc2)s1	0	9	6	56*	62*	94*	85*	67*	58*
Cc1c(C(=O)OCc2ccccc2)[nH]c2c1C(=O)CC(c1ccco1)C2 (centres undefined)	68*	94*	73*	81*	77*	34	80*	56*	52*
COc1cc(C(=O)N/N=C/c2ccsc2C)cc(OC)c1OC	83*	96*	85*	89*	76*	92*	86*	66*	60*
CCCC(=O)NC(c1ccccc1Cl)c1ccc2cccnc2c1O (centres undefined)	nt	nt	nt	98*	91*	68*	91*	78*	76*
O=C1CNC(=S)N1Cc1ccc(F)cc1	nt	nt	nt	-3	6	-17	nt	nt	nt
Cc1nc2cc(N3CCN(C)CC3)c(NC(=O)Cc3ccccc3)cc2c(=O)n1Cc1ccccc1	3	-7	7	0	-2	-15	nt	nt	nt
COc1ccc(Cn2cnc3c(N)c(C)c(C)cc32)cc1	-1	5	7	-4	-15	24	nt	nt	nt
O=C(Nc1cccc2ncccc12)c1ccco1	nt	nt	nt	2	-29	-4	nt	nt	nt
O=C(N/N=C/c1c(O)ccc2ccccc12)c1cccnc1	nt	nt	nt	75*	82*	93*	81*	20	19
Cc1cc(C)c(NC(=O)COC(=O)c2ccc([N+](=O)[O-])s2)c(C)c1	2	-12	3	8	6	18	nt	nt	nt
COc1ccc(-c2noc(CCC(=O)NCc3cccnc3)n2)cc1	0	-9	2	-2	-13	3	nt	nt	nt
O=c1c2ccccc2cnn1-c1nc2ccccc2[nH]1	65*	69*	65*	54*	105*	98*	100*	52*	60*
NS(=O)(=O)OCCCc1ccccc1	nt	nt	nt	0	-8	6	nt	nt	nt
Cc1nc(N)nc(N)c1/C=C/C(C)(C)c1ccc(Cl)cc1	98*	70*	103*	86*	83*	125*	84*	76*	77*
Cc1c(CN2CCC(CO)(Cc3cccc(C(F)(F)F)c3)CC2)c2ccccc2n1C	0	-7	2	4	-31	4	nt	nt	nt
O=C(c1ccc(Br)cc1)c1cc([N+](=O)[O-])ccc1N1CCCCC1	83*	95*	79*	87*	84*	92*	82*	63*	60*
COc1ccc(C2=NOC(C(=O)NCc3ccc(F)cc3)C2)cc1OC (centres undefined)	79*	96*	82*	88*	85*	82*	79*	63*	58*
Cc1ccc(NS(=O)(=O)c2ccc3c(c2)n(C)c(=O)n3C)c(C)c1	nt	nt	nt	1	-5	3	nt	nt	nt
Cc1ccc(-c2nc3ccc(Cl)cc3n2OC(C)C(=O)O)cc1 (centres undefined)	9	-116	13	4	66*	-127	-17	9	nt
N#CC1=C2SCC(O)(c3ccccc3)N2C(=O)CC1c1cccs1 (centres undefined)	74*	91*	75*	82*	72*	nt	74*	62*	56*
O=C1OCC2=C1C(c1ccc(F)cc1)c1cc3c(cc1N2)OCO3 (centres undefined)	59*	95*	16	77*	68*	nt	88*	86*	84*
CCCC(=O)NC(c1ccc(C(C)C)cc1)c1ccc2cccnc2c1O (centres undefined)	nt	nt	nt	24*	69*	83*	84*	71*	73*
O=S(=O)(NCc1ccccc1)c1ccc(S(=O)(=O)NCC2CCCO2)cc1 (centres undefined)	-4	4	0	-2	-3	0	nt	nt	nt
SMILES	Ba/F3 V617F tox	APP 5UTR inh	BaF3 tox	IEC-6 tox-1	KLF5 inh	aSyn 5UTR inh	KLF5 confirm	IEC-6 tox-2	IEC-6 tox confirm
Cc1ccc(-c2nc3ccccc3[nH]2)s1	10	-114	14	6	-136	-80	nt	nt	nt
CCN1C(=O)C(O)(C2COC(C)(C)CC2=O)c2ccccc21 (centres undefined)	1	-2	1	5	10	-4	nt	nt	nt
c1cc[n+](CCC[n+]2ccccc2)cc1	nt	nt	nt	4	-2	7	nt	nt	nt
COc1cc(-c2noc(C)c2/C=C/c2ccc(N)cc2)cc(OC)c1OC	nt	nt	nt	96*	66*	104*	91*	73*	76*
CCn1c(C)nc2cc(-c3nc4n(n3)Cc3ccccc3-4)ccc21	48*	85*	42*	33*	112*	87*	110*	39*	43*
COCCCNc1nnc(Cc2ccc(Cl)cc2)c(=O)[nH]1	nt	nt	nt	82*	62*	66*	80*	38*	60*
COc1ccc(NC(=O)CC(c2ccco2)C(C)C)cc1 (centres undefined)	nt	nt	nt	2	2	-11	nt	nt	nt
COc1cc(SC)ccc1C(=O)Nc1nc2ccccc2[nH]1	nt	nt	nt	77*	100*	131*	98*	44*	59*
Cc1ccc(CSCC(=O)N(C)CC(=O)Nc2ccccc2C(F)(F)F)cc1	nt	nt	nt	nt	nt	11	nt	nt	nt
COc1ccc(C(NC(=O)CN2CCCCCC2)c2ccc(OC)cc2)cc1	nt	nt	nt	5	-5	1	nt	nt	nt
COc1cc2nc(N(CCCN(C)C)C(=O)c3ccc(S(=O)(=O)N4CCc5ccccc5C4)cc3)sc2cc1OC	nt	nt	nt	nt	nt	-11	nt	nt	nt
Cn1nc(-c2ccc(Cl)cc2)nc2c(=O)n(C)c(=O)nc1-2	95*	-13	85*	98*	91*	110*	113*	63*	78*
Cc1cc(C)c2c(CN3CCCCC3)cc(=O)oc2c1	nt	nt	nt	2	-21	-8	nt	nt	nt
CCOc1ccccc1NC(=O)Cn1nnc(C(=O)NCc2ccco2)c1N	87*	96*	86*	87*	76*	85*	88*	64*	58*
Cc1ccc(C(=O)Nc2nc3ccccc3[nH]2)cc1	nt	nt	nt	15	86*	68*	66*	21	nt
NC(=O)CN1C(=O)C(=O)N(Cc2cccc(C(F)(F)F)c2)C1=O	nt	nt	nt	-9	-22	-6	nt	nt	nt

From PubChem
